Data published in the OligoGym collection.

target: SLC28A2; test: pooled miR-30 sensor sort-seq; sequence = guide strand; settings: shRNA
Also: reference of the scale not given here.

Sequence	sensor-assay potency score (higher = more potent)
TTGGACAGTCTGTCCACTCTAC	0.142
ATCTTCTTGAACAATCTGGCGT	-0.838
TTGGACAAGTCACTCTTCCGGT	-0.0512
ATAGTGATTTGTAAAAACCAGG	-0.831
TTTGTTCTTGTATTGAGACAGT	-0.497
TTGAACAATCTGGCGTGTGTTT	-0.953
TTCTTTTTCCATGAGCTCCAGC	-0.532
TTGGTGAAACTTGTGTTTGGGA	-0.24

target: SLC29A1; test: as above; settings: shRNA

Sequence	sensor-assay potency score (higher = more potent)
TAGGGTCATGACATTGTTGAAG	-0.605
TTGACCTCAACAGTCACGGCTG	0.158
TCGAAGACCACAGTCAGGTAGC	-0.552
TTTGTATCTGTCCTGAGGCTGG	-0.764
AAATGATAACAGCACAGGCTGT	-0.935
TAACGTTCCCAGGTGCTGCTGC	0.232
TTGAAGATGGCACTGAGAGAGT	-0.713
ATATTGAAAGTCAAGAAACAGG	-1.17
TTTGCTAATGAGGTCCAACTTG	-0.866
TTTCTGATAGCTCCGAGCCACT	-1.47
TCCTTTGCTAATGAGGTCCAAC	-1.65
TCAAGAAACAGGACACAGGAAT	-0.724
ATGAAGAAGATGAACCAGGCAT	0.328
TTGCTAATGAGGTCCAACTTGG	-1.11
TTCAAGCTTGAGCTGCTGGTAG	0.0487
TTGTGAAATACTGAGTGGCCGT	-0.907
TTGAGCTGCTGGTAGTAGCGGT	0.0578
AATGTTGCACAGCAGCAGCAGT	-1.2
TGAATTAATGAGCACGATCTTG	-0.995
ATGATAACAGCACAGGCTGTGA	-1.06
TGAAACTCCAGATTCCTCTTTG	-0.131
AAGACCACAGTCAGGTAGCGGC	-0.976
TTGCACAGCAGCAGCAGTGGCA	-0.846
